Here are results for 23 compounds from PubChem BioAssay (Tox21).

Molecules are shown by their SMILES. Values joined by “and” are separate entries in the source; they are usually repeats but may differ in a detail not shown here. Identical values can stand only once. Inconclusive results are not listed. Some structures have more than one record in an assay (separate samples or runs), and their calls can disagree. Active and inactive are the calls of the source. Unless noted, calls follow the shape of the dose curve; as a rule, active = well fitted curve in the direction sought with a large enough effect in the repeat runs; inconclusive = weak or mixed curves; inactive = no such curve, though single readings can be large; an effect the other way counts as inactive or inconclusive.

A short description of test [1]: qHTS assay to identify small molecule antagonists of the retinoid acid receptor (RAR) signaling pathway - cell viability counter screen (AID 1159551). Also: nearly all actives have a fitted effect of over 35% in size. Also: potency is read from the fitted curve at half-maximal effect. The method in brief:
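Following overnight attachment, C3RL4 reporter cells received DMSO-dissolved compounds and then retinol (1 uM final). Six hours later at 37 C, ATP content was measured by CellTiter-Glo luminescence.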
(qHTS replaces the single test concentration by a dilution series.)

Test [2] in a line: qHTS assay to identify small molecule antagonists of the retinoic acid receptor (RAR) signaling pathway (AID 1159552; also: nearly all actives have a fitted effect of over 50% in size; also: potency is read from the fitted curve at half-maximal effect). The method in brief:
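Readout: luciferase luminescence, 30 min post-reagent at RT. Setup: C3RL4 RARE reporter cells, compounds plus retinol 1 uM final, 6 hr incubation at 37 C and 5% CO2.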

Test [3] in a line: qHTS assay to identify small molecule antagonists of the estrogen related receptor (ERR) signaling pathway (AID 1224819;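 also: luminescence from an ERR-driven luciferase reporter measured with One-Glo reagent; series mostly up to about 46 µM; nearly all actives have a fitted effect of over 50% in size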). Put shortly:
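LOPAC library screened for antagonism as reduced One-Glo luminescence in ERR reporter cells (2,000/well). Compounds were added after 6 h pre-incubation and left 18 h at 37C; reading followed a 30 min room-temperature reagent step.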

Test [4] is described as follows: qHTS assay to identify small molecule agonists of the estrogen related receptor (ERR) signaling pathway (AID 1224820). The method in brief: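 Quantitative HTS of the LOPAC library used NTP ERR reporter cells treated 18 h at 37 C. Signal is luminescence after One-Glo addition and a 30 min room-temperature incubation.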
Test [5] relates to estrogen-related receptor alpha (ERRalpha) with PGC-1alpha coactivator, human. The test is described as follows: qHTS assay to identify small molecule antagonists of the estrogen related receptor signaling pathway with the pleiotropic PPARgamma coactivator (PGC) (AID 1224821; calls by dose curve;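 also: series mostly up to about 46 µM; lower luminescence signal means antagonism of PGC/ERR signalling; nearly all actives have a fitted effect of over 50% in size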). Put shortly: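 Quantitative HTS for antagonism: PGC/ERR cells received compounds after 6 h attachment and were incubated 18 h at 37 C, with luminescence (One-Glo) as the endpoint.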

Test [6] can be described thus: qHTS assay to identify small molecule antagonists of the estrogen related receptor signaling pathway with the pleiotropic PPARgamma coactivator (PGC) cell viability counter screen (AID 1224822; also: series mostly up to about 46 µM). The method in brief: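 qHTS format, DMSO compound stocks pin-transferred onto PGC/ERR cells 6 h after plating; 17.5 h exposure at 37 C, then CellTiter-Fluor fluorescence.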

Test [7] in a line: qHTS assay to identify small molecule agonists of the estrogen related receptor signaling pathway with the pleiotropic PPARgamma coactivator (PGC) (AID 1224823). Put shortly:
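Cell-based luciferase assay in the NTP-supplied PGC/ERR line, 2,000 cells/well; 18 h compound exposure at 37 C, luminescence after One-Glo.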

Test [8] in a line: qHTS assay to identify small molecule antagonists of the estrogen related receptor (ERR) signaling pathway from Tox21 library - cell viability counter screen (AID 1224834). Also: nearly all actives have a fitted effect of over 30% in size. Also: potency is read from the fitted curve at half-maximal effect. Put shortly: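 Viability readout (CellTiter-Fluor fluorescence, 30 min at 37 C) multiplexed with the ERR assay; cells treated 17.5 h at 37 C with compounds delivered in DMSO.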
In test [9] the target is Luciferin 4-monooxygenase (Photinus pyralis) (UniProt P08659). The test is described as follows: qHTS assay to identify small molecule inhibitors of firefly luciferase (AID 1224835). Also: nearly all actives have a fitted effect of over 25% in size. Also: potency is read from the fitted curve at half-maximal effect. As to activity change, negative = inhibition: series mostly up to about 120 µM. Put shortly: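 Biochemical qHTS: compounds run as interplate titrations against purified firefly enzyme, with D-luciferin and ATP each at its KM concentration. Light output recorded by CCD imaging.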

The nature of test [10]: qHTS assay to identify small molecule agonists of the retinoic acid receptor (RAR) signaling pathway (AID 1159553). The method in brief: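 Cell line C3RL4, RARE luciferase reporter. Treatment: compounds in DMSO, 6 hr, 37 C, 5% CO2, after overnight plating. Detection: luminescence, 30 min RT after reagent.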
% is scaled to controls: 0 for no effect and ±100 for the full control effect.

Chain of Luciferin 4-monooxygenase (Photinus pyralis) (P08659 whole entry, looked up): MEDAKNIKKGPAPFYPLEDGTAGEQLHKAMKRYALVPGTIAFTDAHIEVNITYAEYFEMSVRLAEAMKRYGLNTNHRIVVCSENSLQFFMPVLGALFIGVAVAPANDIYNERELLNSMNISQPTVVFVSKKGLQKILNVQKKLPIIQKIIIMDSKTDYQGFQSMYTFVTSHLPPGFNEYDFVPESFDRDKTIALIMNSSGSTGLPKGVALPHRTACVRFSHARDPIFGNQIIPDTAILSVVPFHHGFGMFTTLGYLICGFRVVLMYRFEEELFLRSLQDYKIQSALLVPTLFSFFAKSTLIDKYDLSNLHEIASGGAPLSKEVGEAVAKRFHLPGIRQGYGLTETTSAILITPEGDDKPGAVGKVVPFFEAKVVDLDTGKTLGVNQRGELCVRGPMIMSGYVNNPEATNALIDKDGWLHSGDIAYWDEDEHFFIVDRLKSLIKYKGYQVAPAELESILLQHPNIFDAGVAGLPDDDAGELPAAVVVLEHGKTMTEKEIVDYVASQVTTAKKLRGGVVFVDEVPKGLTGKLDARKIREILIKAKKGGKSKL

As to `c1cnc2cc3c(cc2n1)C1CNCC3C1`, the Potency result in test [1], in test [2], in [3], in test [5], in test [6] and in test [8] was “inactive” throughout. Further, the Potency result in test [9] is “inactive”. Also, the compound was called inactive in test [4] and in [7].
Regarding `O=C(O[C@@H]1Cc2c(O)cc(O)cc2O[C@@H]1c1cc(O)c(O)c(O)c1)c1cc(O)c(O)c(O)c1`, the Potency result in [1], in [2] and in test [10] was “inactive” in each case. The Potency was 48.7 µM (active) and 52.5 µM (active) in test [8]; 25.3 µM (active) and 38.5 µM (active) in [9].
Consider `NCCCCCC(=O)O`, for which the Potency result in test [1], in test [2], in [6], in [8] and in test [9] was “inactive” throughout.
In the case of `CCC(CO)(CO)COCC(CC)(CO)CO`, the Potency result in test [1], in test [2], in test [10], in test [8] and in test [9] was “inactive” throughout.
In the case of `CCN(CC)c1ccc2c(C)cc(=O)oc2c1`, the Potency result in test [1], in [2], in test [10] and in [8] was “inactive” throughout. The Potency in test [9] is 40.2 µM (active) and 35.6 µM (active).
`NNCCc1ccccc1`: the Potency entry in test [1], in test [2], in test [6] and in [8] was “inactive” in each case. For the same compound, the Potency in test [9] was 25.3 µM (active) and inactive.
For the compound `CC(C)(c1ccccc1)c1ccc(Nc2ccc(C(C)(C)c3ccccc3)cc2)cc1`, the Potency result in test [1], in [2], in test [10], in test [8] and in test [9] was “inactive” each time.
Take `Cc1ccc(-c2cc(C(F)(F)F)nn2-c2ccc(S(N)(=O)=O)cc2)cc1`: the Potency is 60.9 µM (active) and inactive in test [1]; 43.1 µM (active) and 27.3 µM (active) and 29.8 µM (active) in test [2]; 48.4 µM (active) and 61.1 µM (active) in test [8]. In addition, the compound was classed as inactive in test [4] and in [7]. Besides, the Potency entry in test [5], in test [6] and in test [9] was “inactive” each time.
In the case of `O=C1Nc2ccccc2C1(c1ccc(O)cc1)c1ccc(O)cc1`, the Potency entry in test [1], in test [10] and in [9] was “inactive” each time. For the same compound, the results for the Potency in test [2] and in test [8] were 61.1 µM (active) and 43.3 µM (active), respectively.
`COc1cc(C(=S)N2CCOCC2)ccc1O`: the Potency result in test [1], in [2], in test [10], in [8] and in test [9] was “inactive” in each case.
On to `CCCCCCCCCCCCCCCCCl`, for which the activity change, negative = cytotoxicity in test [1] was 4.57% [at 19 µM] (inactive). The activity, negative = inhibition in test [2] was -10.4% [at 19 µM] (inactive). In addition, the Potency entry in test [10] is “inactive”. The viability change, negative = cytotoxic in test [8] was 1.81% [at 19 µM] (inactive). The activity change, negative = inhibition in test [9] is 0.302% [at 23.6 µM] (inactive).
With `CCCOC(=O)c1cc(O)c(O)c(O)c1`, the Potency entry in [1] and in test [2] was “inactive” in each case. The Potency in [8] was 54.2 µM (active) and 61.1 µM (active).
Take `CCOC(=O)C(C)C(C)=O` (stereo not drawn): the Potency entry in [1], in test [2], in test [8] and in [9] was “inactive” in each case.
Take `C=CC(=O)OCCCCCCCC`: the Potency entry in [1], in test [2], in test [8] and in test [9] was “inactive” each time.
On to `Oc1c(Cl)cc(Cl)cc1Sc1cc(Cl)cc(Cl)c1O`, for which the Potency entry in test [1] and in test [9] was “inactive” each time. In addition, the Potency in test [2] was 30.7 µM (active) and 27.8 µM (active) and 27.3 µM (active); in [8], 21.7 µM (active) and 24.3 µM (active).
Turning to `Cc1cc(OCCOCC[N+](C)(C)Cc2ccccc2)ccc1C(C)(C)CC(C)(C)C`, the Potency in test [1] was 60.8 µM (active) and 29.8 µM (active); in test [2], 48.3 µM (active) and 29.8 µM (active); in test [8] it was 54.2 µM (active) and 16.8 µM (active). In addition, in test [9], the Potency entry was “inactive”.
As to `C/C=C/c1ccc(OCC)c(O)c1`, the Potency entry in test [1], in test [2] and in [8] was “inactive” each time. Moreover, in test [9], the Potency is 31.7 µM (active) and 35.6 µM (active).
As for `COC(=O)c1cccc(C(=O)OC)c1`, the Potency entry in test [1], in test [2], in test [8] and in test [9] was “inactive” each time.
With `c1ccc2n[nH]nc2c1`, the Potency result in test [1], in test [2], in [8] and in test [9] was “inactive” in each case.
Turning to `CCCCCCCCCCCCCC[P+](CCCC)(CCCC)CCCC`, the Potency in test [1] is 43 µM (active) and 43.3 µM (active); in [2], 9.63 µM (active) and 9.69 µM (active); in test [8], 21.6 µM (active) and 27.3 µM (active).
As for `CN1C(=O)c2ccc([N+](=O)[O-])cc2C1=O`, the Potency entry in test [1], in [2], in [8] and in test [9] was “inactive” each time.
`Cc1occc(=O)c1OC(=O)C(C)C`: the Potency entry in test [1], in test [2], in [8] and in test [9] was “inactive” in each case.
As to `O=C(O)Cn1cnnn1`, the Potency entry in test [1], in test [2], in test [8] and in [9] was “inactive” throughout.
